PubChem BioAssay (NCI)
Where “and” joins values, the source holds several entries; their conditions need not be identical. Equal entries are not always repeated. The panel holds about 83,000 compounds, 20% with a hit somewhere; the sample as a whole holds those more often.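 A percent growth of 40 corresponds to 60% growth inhibition; 0 means no net growth; -100 means all cells died. Active threshold: below 10.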 Calls of active or inactive are those of the source.

system: HL-60(TB) leukemia; assay: NCI-60 one-dose screen, 48 h (100 = growth as untreated, 0 = no growth, -100 = all killed); settings: 10 µM unless noted

Compound	growth
COc1ccccc1Nc1nnc(-c2ccc(Cl)cc2)o1	-9.62% (active)
CCCCCCCCCCCCCCCCCC1=NCCN1CCO	36.3% (inactive)
COc1cc(OC)cc(-c2ccc(-c3ccc(C(=N)N)cn3)o2)c1	-65.7% (active)
O=C(N/N=C/c1cccc(O)c1)c1ccc(C(F)(F)F)nc1Nc1cccc(C(F)(F)F)c1	-30.4% (active)
CC(=O)CC(c1ccc([N+](=O)[O-])cc1)c1c(O)c2ccccc2oc1=O (stereo not given)	97% (inactive)
N#Cc1c(N)nc(N)nc1Nc1ccc(Br)cc1	93.3% (inactive)
N#CC1c2ccccc2C=CN1C(=O)c1ccccc1 (stereo not given)	93.2% (inactive) and 71.1% (inactive)
COCC(=O)NC/C=C/c1ccc2ncnc(Nc3ccc(Oc4ccc(C)nc4)c(C)c3)c2c1	22.2% (inactive)
CC(C)C(=O)Nc1ccc([N+](=O)[O-])c(C(F)(F)F)c1	91.1% (inactive) and 98.3% (inactive)
COc1ccc(-c2cc(-c3ccc(Cl)cc3)nc(SCCCCCCC(=O)NO)n2)cc1OC	19% (inactive)
CN(C)CCNc1nc2c3cc(Cl)ccc3nn2c2ccccc12	56.1% (inactive)
Oc1c(C(c2ccc(F)cc2)N2CCCCC2)ccc2cncnc12 (stereo not given)	-29.3% (active)
CCOC(=O)c1c(C)nc2c(c1N)CC(=O)N2Cc1cc(F)cc(Cl)c1	79.1% (inactive)
CC1(C)[C@@H](OC(=O)CCC(=O)O)CC[C@]2(C)[C@H]3C(=O)C=C4[C@@H]5C[C@@](C)(C(=O)O)CC[C@]5(C)CC[C@@]4(C)[C@]3(C)CC[C@@H]12	84.9% (inactive) and -56.3% (active)
COc1cnc2c(c1)C(=O)c1c-2n(CCCN2CCNCC2)c(=O)c2cc(F)ccc12	-25% (active)
CCCCCCCCCCCC[N+]1(CCCCCCCCCCCC)CCCC(C)C1 (stereo not given)	-79.5% (active)
Cn1cc(-c2cc3c(Nc4ccc(CC(=O)Nc5cc(C(C)(C)C)on5)cc4)ncnc3[nH]2)cn1	6.63% (active) and -21.3% (active)
COc1cc(/C=C\c2cc(/C=C\c3ccc(O)c(OC)c3)n(C(=O)COc3ccc(Cl)cc3Cl)n2)ccc1O	-18.7% (active)

Compound	growth
O=C(CCl)N(C1CCCCC1)C1CCCCC1	104% (inactive)
NCCOc1ncccc1/C=C1\c2ccccc2-c2ccc([N+](=O)[O-])cc21	-41.7% (active)
C=C(C)[C@@H]1CC[C@]2(C(=O)OC)CC[C@]3(C)[C@H](CC[C@@H]4[C@@]5(C)C/C(=C/c6ccc(OC)cc6)C(=O)C(C)(C)[C@@H]5CC[C@]43C)[C@@H]12	87.6% (inactive)
CN(c1ccccc1)c1ccc2c(c1)OCCC21CC1Nc1cnccc1C(=O)O (stereo not given)	65.3% (inactive)
COc1ccc(C2=Cn3c(CCC(=O)c4nc5ccccc5[nH]4)nnc3SC2)cc1	95.6% (inactive)
CC1=CC2(C)/C=C(C)/C=C\CC(O)/C=C3/C=CC(=C4C(=O)OC2(CC1C)C4=O)OC3 (stereo not given)	-54.9% (active)
O=C(c1ccccc1)c1cc2ccccc2oc1=O	64.6% (inactive)
COc1cc2c3c(n([C@@H]4CCOC4)c(=O)c2cc1OC)-c1cc2c(cc1C3=O)OCO2	26.3% (inactive)
O=C1NC(=S)S/C1=C\c1cc(Br)ccc1O	83.9% (inactive)
COc1ccc(-c2n[nH]nc2-c2cc(OC)c3c(c2OC)OCO3)cc1	-23.2% (active)
O=C(O)C(O)c1ccccc1 (stereo not given)	97.3% (inactive)
CC(C)(C)OC(=O)N1CCc2c(sc3ncnc(N/N=C/c4cccc(Br)c4)c23)C1	71.8% (inactive)
COC1/C=C/OC2(C)Oc3c(C)c(O)c4c(O)c(c(/C=N/Nc5ccc([N+](=O)[O-])cc5[N+](=O)[O-])c(O)c4c3C2=O)NC(=O)C(C)=C/C=C/C(C)C(O)C(C)C(O)C(C)C(OC(C)=O)C1C (stereo not given)	-1.29% (active)
COc1cc2oc(-c3cccc(NC(=O)c4ccccc4)c3)cc(=O)c2c(OC)c1OC	60.5% (inactive)
CCN1CCN(Cc2ccc(NC(=O)Nc3ccc(-n4ccc5c(NC(=O)c6ccccc6)nccc54)cc3)cc2C(F)(F)F)CC1	35.8% (inactive)
CS(=O)(=O)OCCN(CCOS(C)(=O)=O)c1ccc(/C=N/Nc2ccc([N+](=O)[O-])cc2[N+](=O)[O-])cc1	71.6% (inactive)
O=C1/C(=C/c2ccc(Cl)cc2)SC(=S)N1CCc1ccc(O)cc1	76.6% (inactive)
